Bioassay records from PubChem BioAssay.
An excerpt weighted towards active compounds, which were near 10% of everything screened.
JMJD2A Tudor – JMJD2A Tudor domain (human) inhibition. O75164. 390,000 compounds, 4.4% hits. AID 504339. Potency, µM (series often up to 114 µM), inactives show at the top dose activity change, negative = inhibition, most hits filed as inhibitors. AlphaScreen JMJD2A-Tudor / H3K4me3 peptide binding; also: % is scaled to controls: 0 for no effect and ±100 for the full control effect; nearly all actives have a fitted effect of over 50% in size
HP1b chromo inh – inhibitors of HP1-beta chromodomain binding to methylated histone tails | AlphaScreen HP1-beta / biotin-H3K9me3 peptide binding | P83916 | 390,000 compounds, 0.56% hits | Potency, µM (titrated, usually from 114 µM), for the others: at the top dose activity change, negative = inhibition, hits mostly inhibitors; also: nearly all actives have a fitted effect of over 70% in size
Target sequence (P83916 whole entry, looked up): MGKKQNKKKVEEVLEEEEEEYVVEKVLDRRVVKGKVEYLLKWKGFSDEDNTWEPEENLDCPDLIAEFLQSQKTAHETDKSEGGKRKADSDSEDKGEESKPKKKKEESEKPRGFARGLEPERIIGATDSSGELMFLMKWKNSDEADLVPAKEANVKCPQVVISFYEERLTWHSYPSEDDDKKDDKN
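AlphaScreen: HP1-beta (50 nM) preformed 30 min with biotin-H3(1-18)K9me3 peptide (50 nM) in PBS pH 7.4, 0.01% Tween-20. Compound added for 30 min at RT, then streptavidin donor/nickel chelate acceptor beads (10 ug/mL) for 30 min.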
GLS inhibitor – glutaminase GLS (human) inhibition | O94925 | GLS enzymatic activity, qHTS titration | Potency, µM (doses to about 45.5 µM), inactives show top-dose activity change, negative = inhibition, hits mostly inhibitors | 410,000 compounds, 0.21% hits | AID 624170; also: % is scaled to controls: 0 for no effect and ±100 for the full control effect
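hKGA in 45 mM KH2PO4 (pH 8.2), 0.02% Tween-20 with compound, then 1mM L-Glutamine (stock as added) plus glutamate oxidase/HRP/Amplex red coupling mix. Fluorescence read initially and after 30 min at RT; signal change reflects glutamate formation.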
G9a inh – inhibitors of human histone lysine methyltransferase G9a | G9a H3K9 monomethylation, AlphaScreen, 2 h | Potency, µM (series often up to 102 µM), inactives show at the highest dose activity, negative = inhibition, usual class: inhibitors | Q96KQ7 | 350,000 compounds, 8.8% hits; also: % is scaled to controls: 0 for no effect and ±100 for the full control effect; nearly all actives have a fitted effect of over 75% in size
Target sequence (Q96KQ7 913-1193 limits assumed): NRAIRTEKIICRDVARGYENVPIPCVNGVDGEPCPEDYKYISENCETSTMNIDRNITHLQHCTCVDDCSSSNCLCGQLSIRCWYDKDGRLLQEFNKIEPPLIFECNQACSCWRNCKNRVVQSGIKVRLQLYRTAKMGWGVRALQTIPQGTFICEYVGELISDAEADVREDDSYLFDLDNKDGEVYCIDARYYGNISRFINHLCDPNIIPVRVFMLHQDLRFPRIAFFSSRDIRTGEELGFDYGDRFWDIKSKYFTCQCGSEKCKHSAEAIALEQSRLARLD
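Signal arises when biotinylated H3K9 peptide, once monomethylated, bridges streptavidin donor and antibody-captured acceptor beads. Enzyme at 20 nM was preincubated 15 min with test compounds; peptide 500 nM and SAM 20 uM then reacted for 2 h.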
BAZ2B inh – inhibitors of human BAZ2B bromodomain; AlphaScreen BAZ2B-H3K14Ac peptide displacement; 360,000 compounds, 4.4% hits; Potency, µM (titrated, usually from 114 µM), for the others: top-dose activity change, negative = inhibition, usual class: inhibitors; also: % is scaled to controls: 0 for no effect and ±100 for the full control effect; nearly all actives have a fitted effect of over 60% in size
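Inhibition is scored as reduced AlphaScreen emission. The BAZ2B/b-H3(5-23)K14Ac complex (50 nM each) in PBS pH 7.4, 0.01% Tween-20 meets compound (up to 110 uM) for 30 min at RT before bead addition.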
* marks the source's active call; other numbers are inactive results; ? = inconclusive; nt = no result given; [ ] = dose if it differs, or a comment. Calls follow the shape of the dose curve; as a rule, active = well fitted curve in the direction sought with a large enough effect; inconclusive = small, poorly fitted or top-dose-only effect, or another doubt; inactive = no such curve, though single readings can be large; an effect the other way counts as inactive or inconclusive. Potency is read from the fitted curve at half-maximal effect.

SMILES	JMJD2A Tudor	HP1b chromo inh	GLS inhibitor	G9a inh	BAZ2B inh
O=[N+]([O-])c1cccc(-c2csc(N/N=C/c3cccc(O)c3)n2)c1	56.2µM*	44.7µM*	?	35.5µM*	?
O=C(O)CC(NNC(=O)c1ccccc1)C(=O)Nc1cccc([N+](=O)[O-])c1 (stereo not given)	?	19.9%	17.4%	50.1µM*	?
CCCN(CC(=O)Nc1ccccc1C)C(=O)/C=C/c1ccc(OC)c(OC)c1	nt	nt	-1.7%	nt	nt
S=c1[nH]nc(-c2ccco2)n1/N=C/c1c(Cl)cccc1Cl	?	51.1%	-4.4%	0.398µM*	0.4%
CC(=O)Nc1ccc(NC(=O)[C@@H](NC(=O)N2C[C@H]3C[C@@H](C2)c2cccc(=O)n2C3)C(C)C)cc1	-10.2%	11.9%	1.3%	nt	14.4%
O=C(NCCN1C(=O)S/C(=C\c2cccnc2)C1=O)c1ccc([N+](=O)[O-])s1	-15.1%	18.7%	0.2%	14.1µM*	13.0%
CC(C)(C)C(=O)N1CCc2cc(-c3csc(N)n3)ccc21	-29.5%	-12.5%	22.4%	-0.4%[0.501 µM]	50.1µM*
CCOC(=O)N1CCN(Cc2c(O)ccc3ccccc23)CC1	?	?	-0.6%	?	-0.1%
S=c1[nH]nc(-c2ccco2)n1/N=C/c1ccc(Cl)c(Cl)c1	79.4µM*	-12.0%	?	1.58µM*	-12.2%
O=[N+]([O-])c1ccc(N2CCN(Cc3ccncc3)CC2)cc1	22.4µM*	?	-5.7%	31.6µM*	50.1µM*
CCOc1ccc(NS(=O)(=O)c2ccc3[nH]c4c(c3c2)CCCCC4)cc1	28.2µM*	-14.1%	0.5%	?	-27.4%[57.1 µM]
CC(/C=C1\SC(=S)N(NS(=O)(=O)c2ccc(C)cc2)C1=O)=C\c1ccccc1	56.2µM*	-23.7%	12.2%	10µM*	35.5µM*
C=CCNC(=O)CSc1nc2cc(C(=O)OCC)ccc2n1CC	-6.3%	17.9%	-4.2%	7.6%	-4.3%
CCOC(=O)C1CCN(S(=O)(=O)Cc2ccc(Cl)cc2)CC1	-15.1%	14.6%	3.8%	21.0%[59 µM]	5.0%
Cc1cccc(NC(=O)c2sc3nc(-c4cc5ccc(O)cc5oc4=O)[nH]c(=O)c3c2C)c1	19.1%	45.8%	-17.6%	5.0%[59 µM]	9.8%
CC1C(=O)OC2C1CCC1(C)CCC(=O)C(C)C21 (stereo not given)	50.1µM*	51.0%	-2.7%	22.4µM*	12.8%
OCn1ncn(-c2ccccc2)c1=S	35.5µM*	18.5%	15.7%	?	-12.2%
COC(=O)[C@@]1(Cc2ccc(F)cc2)[C@H]2c3cc(C(=O)N4CCCC4)n(CCc4ccc(OC)c(Br)c4)c3C[C@H]2CN1C(=O)c1ccccc1	nt	nt	-0.2%	nt	nt
O=C1OCCN/C1=C\C(=O)c1ccccc1	0.4%	13.8%	18.0%	?	-19.9%
NCCNc1ccc(C(=O)N2c3ccccc3Sc3ccccc32)cc1[N+](=O)[O-]	?	-29.1%	-6.4%	?	39.8µM*
O=C(N/N=C/C(Br)=C/c1ccccc1)c1ccccc1F	-27.0%	21.5%	-8.0%	-41.4%	-15.7%
CN(CC(=O)Nc1sccc1C(N)=O)S(=O)(=O)c1ccc(Cl)cc1	-23.6%	-8.2%	11.7%	nt	nt
COc1ccc(N(CC(=O)Nc2cccc(C(C)=O)c2)S(=O)(=O)c2ccccc2)c(OC)c1	-12.3%	22.8%	11.2%	3.16µM*	?
CCOc1cc2[nH]c(=O)n(CCCC(=O)N3CCN(c4ccc(OC)cc4)CC3)c(=O)c2cc1OCC	-17.0%	10.3%	11.0%	-33.9%[59 µM]	-2.4%
CNCCCOc1ccc(C)cc1OC	1.58µM*	-36.9%	-10.1%	nt	39.8µM*
SMILES	JMJD2A Tudor	HP1b chromo inh	GLS inhibitor	G9a inh	BAZ2B inh
COc1ccc(NS(=O)(=O)c2ccc3[nH]c4c(c3c2)CCCC4)cc1Cl	?	-2.6%	-0.5%	-50.5%[59 µM]	?
CCC[C@H]1CN(Cc2cccnc2)C(=O)[C@@H]1CC(=O)Nc1ccc(Br)cc1	nt	nt	1.1%	nt	nt
COc1cc(/C=C2\SC(=O)N(c3ccc(Cl)cc3)C2=O)cc([N+](=O)[O-])c1O	7.94µM*	?	?	7.94µM*	7.08µM*
COc1ccc(C2C(C(=O)/C=C/c3ccco3)=C(O)C(=O)N2CCN2CCOCC2)cc1OC (stereo not given)	-18.6%	20.5%	?	50.1µM*	nt
COc1ccc(N2CCN(CCC(=O)c3ccc4ccccc4c3)CC2)cc1	?	-9.7%	11.1%	10µM*	?
Cc1cccc(C)c1N=Nc1c(C)cc(O)cc1C	20µM*	?	-13.2%	35.5µM*	17.8µM*
CN1C(C(=O)c2ccccc2)=C(NC(=O)c2ccc(F)cc2)c2ccccc2S1(=O)=O	-13.5%	14.7%	-3.2%	-32.4%[59 µM]	-19.6%
O=C1CC(c2ccccc2)=Nc2ccccc2N1	-13.1%	16.8%	0.0%	3.4%[12.7 µM]	6.3%
C=CCn1c(-c2cc(OC)cc(OC)c2)n[nH]c1=S	31.6µM*	26.1%	-3.8%	?	12.9%
CCCCN(C)CCCNC(=O)CN1N=C(c2ccc(Cl)cc2)CCC1=O	-5.8%	20.0%	-3.9%	38.3%	12.9%
CCc1ccc(C(=O)NNc2ccc(S(N)(=O)=O)cc2)cc1	-7.3%	16.5%	?	22.4µM*	-0.4%
CCOc1ccc(-n2c(Cc3cc(=O)[nH]c(=O)[nH]3)nnc2SCC(=O)OC)cc1	-19.7%	7.9%	-6.9%	?	6.2%
CCN(CC)CCNC(=O)c1c(C)oc2ncnc(N3CCOCC3)c12	7.4%	36.0%	3.5%	-1.1%[59 µM]	10.5%[57.1 µM]
COc1ccccc1CN1COc2ccc3c(oc(=O)c4ccccc43)c2C1	?	20.5%	23.1%	0.794µM*	5.01µM*
O=c1c2cc(N3CCOCC3)ccc2[nH]c(=S)n1CCCN1CCCCC1	?	24.6%	23.2%	-18.4%[12.7 µM]	2.0%
Cc1nn(-c2ccccc2)c(C)c1/C=N/Nc1nc2ccccc2[nH]1	56.2µM*	?	15.3%	?	?
COc1ccccc1CNc1nc(=S)[nH]c2cc(OC)c(OC)cc12	-31.5%	37.2%	-14.9%	79.4µM*	-10.4%
CCCCN(C)C(=O)Cn1c(SCC(=O)Nc2ccc(C)c(C)c2)nc2ccccc21	-24.5%	24.9%	1.9%	15.1%[59 µM]	-18.6%
